# Screening results deposited in PubChem BioAssay by National Center for Advancing Translational Sciences (NCATS).
# Shown are actives, neighbours in structure and some others; about 7.3% of the full set was active somewhere.
# HCV inh: qHTS Assay for Inhibitors of Hepatitis C Virus (HCV) | 340,000 compounds, 3.4% hits | Potency, µM (doses to about 41.8 µM), inactives show at the highest dose activity change, negative = inhibition, hits mostly inhibitors | Huh7.5.1 HCVcc-Cre infection, luciferase reporter, 44 h | AID 651820, 2012; active = well fitted inhibition curve with a large enough effect; inconclusive = small, poorly fitted or top-dose-only effect, or another doubt; inactive = no such curve, though single readings can be large or run the other way; also: potency is read from the fitted curve at half-maximal effect
#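 Reporter virus HCVcc-Cre (~0.5 moi) infects cells exposed to compound; seeding density 1,000 cells/well with 4 h settling beforehand. Luminescence, 15 sec read, taken 44 h post-infection following a 15 min RT substrate incubation.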
# FMDV inh: High Throughput Screening for Foot and Mouth Disease Virus Antivirals; AID 1159524, 2015; FMDV antiviral cell-based qHTS; Potency, µM (highest dose often 57.9 µM), inactives show top-dose activity change, negative = inhibition, actives largely listed as inhibitors; 410,000 compounds, 1.2% hits; calls by dose curve; tested in HEK293T cells; also: read-out not given here; potency is read from the fitted curve at half-maximal effect; nearly all actives have a fitted effect of over 45% in size
# VACV mCherry inh: qHTS for Stage-Specific Inhibitors of Vaccinia Orthopoxvirus: mCherry Reporter Primary qHTS | Vaccinia virus mCherry reporter infection, fluorescence | Potency, µM (titrated, usually from 36.5 µM), for inactives: top-dose activity change, negative = inhibition, hits mostly inhibitors | 310,000 compounds, 0.63% hits; calls by dose curve; tested in A549 cells; also: potency is read from the fitted curve at half-maximal effect; nearly all actives have a fitted effect of over 35% in size
# HCMV inh: qHTS Assay for inhibitors of the human cytomegalovirus (HCMV) | HFF cells, HCMV-luciferase reporter, 72 h; hits give low values | activity change, negative = inhibition, % at 57.5 µM | 410,000 compounds, 4.5% hits; in the data active = activity change below about -60%; inconclusive = no clear call, values can overlap the other calls; inactive = above about -39%
#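 Compounds were evaluated in HFFs infected with an HCMV luciferase reporter virus (MOI 1 PFU/cell). Luciferase in lysates collected 72 h post infection served as the replication measure.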
# Vaccinia Venus: qHTS for Stage-Specific Inhibitors of Vaccinia Orthopoxvirus: Venus Reporter Primary qHTS. Potency, µM (top dose mostly 36.5 µM), for the others: at the top dose activity change, negative = inhibition, actives largely listed as inhibitors. 330,000 compounds, 0.46% hits. Vaccinia virus Venus reporter expression, fluorescence; calls by dose curve; tested in A549 cells; also: potency is read from the fitted curve at half-maximal effect; nearly all actives have a fitted effect of over 30% in size
# An asterisk follows results filed as active; i = inactive; u = inconclusive; x = not tested or not shown; + = active, no number; [ ] = dose if it differs, or a comment. % is scaled to controls: 0 for no effect and ±100 for the full control effect.
SMILES,HCV inh,FMDV inh,VACV mCherry inh,HCMV inh,Vaccinia Venus
CC(=O)c1ccc(OCc2cc(C(=O)N(C)Cc3nc4c(C)cccc4[nH]3)no2)cc1,-17%,-28%,i,24,-19%
COC(=O)c1cc(C(=O)N2CCN(c3ccccc3OC)CC2)cc([N+](=O)[O-])c1,-26%,-7%,2.8µM*,u,-16%
CN(C)S(=O)(=O)c1cccc(NC(=O)CCc2nc3sc4c(c3c(=O)[nH]2)CCCC4)c1,u,u,x,-67*,x
Cc1ccc(CNc2nc(CN3CCSCC3)nc3ccccc23)o1,x,39%,-18%,x,-8%
Cc1cccc(N2C(N)=C(C#N)C(C#N)(C#N)C2c2ccccc2)c1 (configuration not stated),-14%,40µM*,x,-14,1%
COC(=O)c1cc(S(=O)(=O)N2CCC(c3ccccc3)C2)c[nH]1 (configuration not stated),11µM*,u,x,-38,x
CCn1c(N)c(C(=O)NCC2CCCO2)sc1=S (configuration not stated),17%,-22%,x,13,-4%
CCOC(=O)c1cccc(NC2c3ccccc3C(=O)N2Cc2ccco2)c1 (configuration not stated),u,13µM*,u,-31,-8%
CCOC(=O)C1CCN(C(=O)CN2C(=O)COc3ccc(C(C)(C)C)cc32)CC1,-2%,-25%,x,-37,x
CCOC(=O)NC1CCc2cc(OC)c(OC)c(OC)c2-c2ccc(SC)c(=O)cc21 (configuration not stated),-16%,0%,i,-72*,-36%
COc1ccc(-n2nc3c(N4CCCC(C(=O)NCc5cccc(F)c5)C4)nnc(C)c3c2C)cc1 (configuration not stated),x,-16%,u,-84*,-5%
CCOC(=O)c1ccc(-[n+]2c(-c3ccccc3)cc(-c3ccccc3)cc2-c2ccccc2)cc1,0.63µM*,-20%,i,x,u
COc1cc(NC(=O)CN2C(=O)CN(C)C2=O)c(C)cc1[N+](=O)[O-],-24%,3%,-3%,-2,2%
O=C(NNc1c(Cl)cc(Cl)cc1Cl)c1cccc([N+](=O)[O-])c1,10µM*,-10%,-28%,-7,-7%
CCC(=NCCc1ccccc1)c1c(O)n(C)c(=O)n(C)c1=O,8.9µM*,u,x,u,x
CS(=O)(=O)c1ccc(C(=O)OCC(=O)Nc2cc(C(F)(F)F)ccc2Cl)cc1[N+](=O)[O-],x,x,-25%,x,-20%
COc1ccc(CNC(=O)Cn2cnc3c(SC)nc(N)nc32)cc1,8.9µM*,-1%,-8%,-15,-12%
Cc1cc(C)cc(NC(=O)C(Cc2ccccc2)N2Cc3ccccc3C2=O)c1 (configuration not stated),x,5%,i,-9,-9%
COC(=O)[C@H](Cc1ccccc1)N(Cc1ccccc1)S(=O)(=O)N(Cc1ccccc1)[C@@H](Cc1ccccc1)C(=O)OC,-17%[8.37 µM],u,u,-96*,-11%
COc1ccc(COC(=O)c2ccc(Cl)c(S(=O)(=O)N3CC(C)OC(C)C3)c2)cc1 (configuration not stated),14µM*,u,-20%,0,-14%
COc1cccc(C(C)(O)c2nc(-c3cccs3)cs2)c1 (configuration not stated),x,-12%,-11%,-79*,6%
Cc1cccc(CNc2ccc(S(=O)(=O)N3CCCCC3)cc2)c1,u,u,x,-29,x
Cc1cc(/C=N/n2cnnc2)c(C)n1-c1ccc(OCc2ccc(Cl)cc2)cc1,7.9µM*,u,u,-92*,-23%
Cc1cc(N/N=C(/CCC(=O)O)C(=O)O)nc2ccccc12,11%,-1%,-7%,-8,-4%
CNc1cccnc1C=NNC(N)=S,3.5µM*,2%,u,-99*,u
SMILES,HCV inh,FMDV inh,VACV mCherry inh,HCMV inh,Vaccinia Venus
NC(=S)NN=C1c2ccccc2-c2c(F)c(F)c(F)c(F)c21,u,u,-9%,-27,-24%
Cc1cc(C)cc(NC(=O)CSc2nnc(-c3cc4occc4n3C)n2-c2ccccc2C)c1,x,-7%,-19%,11,-17%
CC(=O)C12CCCCC1CC1[C@@H]3CC(C)C4=CC(=O)CC[C@]4(C)C3CC[C@@]12C (some centres not stated),-19%,u,-6%,-80*,-12%
Cc1ccc(C(=O)c2cncc(Br)c2)cc1,-8%,24%,x,-71*,x
Cc1ccc(NC(=O)c2ccc(C)c(S(=O)(=O)N3CCCCC3)c2)nc1,-1%,-24%,-1%,-26,-13%
O=C(COc1cccnc1[N+](=O)[O-])N1CCC(Cc2ccccc2)CC1,1%,10%,i,-76*,0%
O=C(Nc1ccccc1)Nc1cc([N+](=O)[O-])ccc1F,0%,-12%,-15%,u,-8%
CCOc1cc(CNCCO)cc(Br)c1OCc1ccc(Cl)cc1Cl,u,u,x,2,13µM*
CCCNS(=O)(=O)c1ccc(CCC(=O)N2CCN(c3ccc(OC)cc3)CC2)cc1,u,x,u,u,-16%
CCN(CCO)C(=O)c1cnn(-c2ncc3c(n2)-c2ccccc2CCC3)c1C1CC1,x,38%,-18%,x,-19%
Cc1cccc(-c2nc3c4ccccc4nc(N4CCN(c5cc(C)ccc5C)CC4)n3n2)c1,x,11%,-17%,130,-8%
Cc1ccc2nc(NC3=NC4(CCCC4)C4=C(CCCC4=O)N3)oc2c1,x,40µM*,x,-4,x
CCC(=O)[C@@H](C)[C@@H](O)[C@H](C)C[C@@H](C)C1OC(=O)C[C@@]2(O)CC=C(C)C(O2)C(C)=CCCC[C@H](O[C@H]2C[C@@H](OC(N)=O)[C@H](O)[C@@H](C)O2)C=C[C@H](C)C[C@H]1C (some centres not stated),x,18µM*,u,x,u
COc1ccc(C(=O)N/N=C/c2ccc(OC)c(OS(=O)(=O)c3ccccc3)c2)cc1,10µM*,-11%,u,u,-9%
Cc1cc(C)cc(NC(=O)c2cccc(N3CCCS3(=O)=O)c2)c1,x,58%,-9%,48,-15%
COc1ccc(OC)c(NS(=O)(=O)c2ccc(N3CCCC3=O)cc2)c1,-8%,-16%,x,-73*,u
Cc1cc(/C=C/c2ccnc3ccccc23)ccc1N,x,x,-26%,x,-6%
CCNS(=O)(=O)c1ccc(NC(=O)c2ccccc2OCC)cc1,5.6µM*,x,-15%,11,-10%
CS(=O)(=O)c1ccc(C(=O)N2CCN(Cc3ccccc3)CC2)cc1,3%,-10%,9%,u,-2%
Cc1cc(C)c2cc(C#N)c(N3CCCN(C(=S)NCCCN(C)C)CC3)nc2c1,11µM*,-20%,i,13,-28%
CC(=O)Nc1ccccc1-c1nc2ccccc2n(C(C)C(=O)Nc2cccc(C)c2C)c1=O (configuration not stated),x,-15%,i,9,-10%
Cc1ccc2c(c1)CN(CCC(=O)NCc1cc(C)n(C)n1)CC(C)O2 (configuration not stated),x,-6%,-17%,x,-11%
NC(=S)NN=Cc1nccc2c(C(F)(F)F)cccc12,x,-11%,u,-74*,u
CC(=O)Nc1ccc(Nc2nc(C)c([N+](=O)[O-])c(N(C)c3ccccc3)n2)cc1,18µM*,32µM*,-13%,u,-8%
O=C(CF)N(O)c1ccc(C=Cc2ccccc2)cc1,u,16%,u,-79*,u
